Assay [1] has as its target Fibroblast growth factor receptor 4 (Homo sapiens) (UniProt P22455). The following applies: at 1 µM.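 Also: reported figure is the averaged percent inhibition of FGFR4, from the GSK PKIS kinase screening panel.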
The target in assay [2] is Tyrosine-protein kinase Fgr (Homo sapiens) (UniProt P09769). The following applies: at 0.1 µM.
For assay [3] the target is unchanged. As to conditions: at 1 µM.
Assay [4] deals with Vascular endothelial growth factor receptor 1 (Homo sapiens) (UniProt P17948). The following applies: at 0.1 µM.
Chain of Vascular endothelial growth factor receptor 1 (Homo sapiens) (P17948 whole entry): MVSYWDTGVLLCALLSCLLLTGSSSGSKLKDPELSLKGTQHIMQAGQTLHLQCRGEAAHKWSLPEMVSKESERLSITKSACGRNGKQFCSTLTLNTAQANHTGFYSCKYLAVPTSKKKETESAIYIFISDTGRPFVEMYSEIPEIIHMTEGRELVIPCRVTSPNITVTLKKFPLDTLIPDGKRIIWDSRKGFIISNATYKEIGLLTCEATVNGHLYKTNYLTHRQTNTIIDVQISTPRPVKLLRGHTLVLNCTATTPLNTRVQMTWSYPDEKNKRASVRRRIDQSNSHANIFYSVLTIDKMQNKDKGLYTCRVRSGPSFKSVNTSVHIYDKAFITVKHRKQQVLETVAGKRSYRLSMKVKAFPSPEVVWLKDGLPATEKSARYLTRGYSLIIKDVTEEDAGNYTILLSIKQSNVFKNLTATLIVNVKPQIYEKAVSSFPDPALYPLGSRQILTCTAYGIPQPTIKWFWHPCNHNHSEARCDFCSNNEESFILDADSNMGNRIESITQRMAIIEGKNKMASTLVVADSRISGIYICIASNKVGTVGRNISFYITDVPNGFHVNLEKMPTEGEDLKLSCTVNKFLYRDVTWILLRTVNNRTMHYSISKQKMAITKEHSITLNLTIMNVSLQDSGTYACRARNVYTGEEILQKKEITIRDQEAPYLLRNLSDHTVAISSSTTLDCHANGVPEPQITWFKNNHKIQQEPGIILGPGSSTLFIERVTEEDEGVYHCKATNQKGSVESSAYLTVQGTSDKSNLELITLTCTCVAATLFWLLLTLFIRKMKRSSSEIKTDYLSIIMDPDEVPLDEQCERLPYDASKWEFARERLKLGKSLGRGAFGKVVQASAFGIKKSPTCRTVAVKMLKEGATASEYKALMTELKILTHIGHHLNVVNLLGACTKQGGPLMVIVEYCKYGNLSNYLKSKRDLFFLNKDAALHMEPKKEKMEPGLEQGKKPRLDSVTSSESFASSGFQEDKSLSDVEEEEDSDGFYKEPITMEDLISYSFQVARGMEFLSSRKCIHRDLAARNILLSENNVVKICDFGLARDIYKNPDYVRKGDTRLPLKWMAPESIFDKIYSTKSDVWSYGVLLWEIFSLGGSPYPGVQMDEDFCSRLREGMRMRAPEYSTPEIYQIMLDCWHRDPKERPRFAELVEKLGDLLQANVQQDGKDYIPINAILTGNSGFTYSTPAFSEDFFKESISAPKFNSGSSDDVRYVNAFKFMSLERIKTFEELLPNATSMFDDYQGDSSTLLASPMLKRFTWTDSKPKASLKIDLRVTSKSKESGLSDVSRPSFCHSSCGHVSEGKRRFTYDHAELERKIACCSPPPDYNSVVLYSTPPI
For assay [5] the target is unchanged. The following applies: at 1 µM.
Assay [6] has as its target Receptor-type tyrosine-protein kinase FLT3 (Homo sapiens) (UniProt P36888). As to conditions: at 0.1 µM.
The target is the same in assay [7]. The following applies: at 1 µM.
Assay [8] concerns T1, Receptor-type tyrosine-protein kinase FLT3 (Homo sapiens), P36888 [D835Y].
T1 sequence (whole entry): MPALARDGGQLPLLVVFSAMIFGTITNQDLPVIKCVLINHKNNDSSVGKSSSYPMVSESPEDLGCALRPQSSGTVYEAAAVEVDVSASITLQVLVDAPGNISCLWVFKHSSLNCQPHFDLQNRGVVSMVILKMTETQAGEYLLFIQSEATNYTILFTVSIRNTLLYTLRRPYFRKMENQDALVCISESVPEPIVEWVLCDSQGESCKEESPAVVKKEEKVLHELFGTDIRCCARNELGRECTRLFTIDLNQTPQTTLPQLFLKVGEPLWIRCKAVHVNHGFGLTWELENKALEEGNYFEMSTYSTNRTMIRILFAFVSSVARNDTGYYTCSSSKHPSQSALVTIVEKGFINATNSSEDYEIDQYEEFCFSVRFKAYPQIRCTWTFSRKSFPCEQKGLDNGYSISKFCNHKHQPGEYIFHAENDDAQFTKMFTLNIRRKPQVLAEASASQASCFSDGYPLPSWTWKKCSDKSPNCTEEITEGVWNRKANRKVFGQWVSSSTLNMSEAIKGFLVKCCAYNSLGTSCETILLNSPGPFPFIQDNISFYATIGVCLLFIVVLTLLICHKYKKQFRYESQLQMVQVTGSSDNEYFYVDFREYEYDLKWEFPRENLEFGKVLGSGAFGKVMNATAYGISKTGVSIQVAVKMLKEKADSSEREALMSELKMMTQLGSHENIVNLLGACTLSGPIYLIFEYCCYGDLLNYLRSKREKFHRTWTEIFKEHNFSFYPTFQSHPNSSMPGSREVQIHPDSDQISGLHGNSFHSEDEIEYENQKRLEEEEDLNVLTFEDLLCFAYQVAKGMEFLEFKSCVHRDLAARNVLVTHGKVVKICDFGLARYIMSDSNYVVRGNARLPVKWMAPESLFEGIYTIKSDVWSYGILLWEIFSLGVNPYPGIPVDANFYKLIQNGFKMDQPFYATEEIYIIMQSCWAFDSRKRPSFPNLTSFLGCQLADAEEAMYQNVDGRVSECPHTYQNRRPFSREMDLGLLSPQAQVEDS
As to conditions: at 0.1 µM.

Assay [9] concerns the target Non-receptor tyrosine-protein kinase TYK2 (Homo sapiens) (UniProt P29597). The following applies: at 1 µM.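 Also: values are mean percent inhibition of TYK2 kinase.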
For assay [10], the target named is T2, Tyrosine-protein kinase receptor TYRO3 (Homo sapiens) (UniProt Q06418).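 Also: reported percentages are averaged inhibition values of TYRO3 kinase activity.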
T2 sequence (whole entry): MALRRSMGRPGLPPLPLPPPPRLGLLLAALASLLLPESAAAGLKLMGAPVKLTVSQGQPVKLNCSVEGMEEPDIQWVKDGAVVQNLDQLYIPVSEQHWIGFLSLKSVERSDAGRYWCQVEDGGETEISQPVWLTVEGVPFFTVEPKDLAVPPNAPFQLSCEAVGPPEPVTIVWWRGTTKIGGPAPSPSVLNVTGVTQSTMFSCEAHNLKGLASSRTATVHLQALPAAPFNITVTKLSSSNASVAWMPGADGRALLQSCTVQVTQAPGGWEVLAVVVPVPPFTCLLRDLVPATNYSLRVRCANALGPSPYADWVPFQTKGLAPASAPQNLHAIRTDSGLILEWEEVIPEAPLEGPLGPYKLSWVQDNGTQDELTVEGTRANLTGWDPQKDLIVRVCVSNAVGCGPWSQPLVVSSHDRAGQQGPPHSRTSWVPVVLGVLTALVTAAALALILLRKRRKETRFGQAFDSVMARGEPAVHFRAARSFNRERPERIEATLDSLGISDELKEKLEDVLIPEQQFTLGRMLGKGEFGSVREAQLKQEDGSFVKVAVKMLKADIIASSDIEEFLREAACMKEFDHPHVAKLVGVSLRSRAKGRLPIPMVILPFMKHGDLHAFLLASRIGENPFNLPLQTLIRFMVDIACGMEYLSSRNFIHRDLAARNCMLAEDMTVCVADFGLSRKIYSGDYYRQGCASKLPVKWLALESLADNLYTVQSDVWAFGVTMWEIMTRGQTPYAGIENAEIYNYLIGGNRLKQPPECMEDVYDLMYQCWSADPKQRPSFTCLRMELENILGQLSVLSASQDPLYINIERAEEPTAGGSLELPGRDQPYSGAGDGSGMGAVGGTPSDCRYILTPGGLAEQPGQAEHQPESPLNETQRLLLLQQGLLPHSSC
As to conditions: at 0.1 µM.

Chain of Non-receptor tyrosine-protein kinase TYK2 (Homo sapiens) (P29597 whole entry): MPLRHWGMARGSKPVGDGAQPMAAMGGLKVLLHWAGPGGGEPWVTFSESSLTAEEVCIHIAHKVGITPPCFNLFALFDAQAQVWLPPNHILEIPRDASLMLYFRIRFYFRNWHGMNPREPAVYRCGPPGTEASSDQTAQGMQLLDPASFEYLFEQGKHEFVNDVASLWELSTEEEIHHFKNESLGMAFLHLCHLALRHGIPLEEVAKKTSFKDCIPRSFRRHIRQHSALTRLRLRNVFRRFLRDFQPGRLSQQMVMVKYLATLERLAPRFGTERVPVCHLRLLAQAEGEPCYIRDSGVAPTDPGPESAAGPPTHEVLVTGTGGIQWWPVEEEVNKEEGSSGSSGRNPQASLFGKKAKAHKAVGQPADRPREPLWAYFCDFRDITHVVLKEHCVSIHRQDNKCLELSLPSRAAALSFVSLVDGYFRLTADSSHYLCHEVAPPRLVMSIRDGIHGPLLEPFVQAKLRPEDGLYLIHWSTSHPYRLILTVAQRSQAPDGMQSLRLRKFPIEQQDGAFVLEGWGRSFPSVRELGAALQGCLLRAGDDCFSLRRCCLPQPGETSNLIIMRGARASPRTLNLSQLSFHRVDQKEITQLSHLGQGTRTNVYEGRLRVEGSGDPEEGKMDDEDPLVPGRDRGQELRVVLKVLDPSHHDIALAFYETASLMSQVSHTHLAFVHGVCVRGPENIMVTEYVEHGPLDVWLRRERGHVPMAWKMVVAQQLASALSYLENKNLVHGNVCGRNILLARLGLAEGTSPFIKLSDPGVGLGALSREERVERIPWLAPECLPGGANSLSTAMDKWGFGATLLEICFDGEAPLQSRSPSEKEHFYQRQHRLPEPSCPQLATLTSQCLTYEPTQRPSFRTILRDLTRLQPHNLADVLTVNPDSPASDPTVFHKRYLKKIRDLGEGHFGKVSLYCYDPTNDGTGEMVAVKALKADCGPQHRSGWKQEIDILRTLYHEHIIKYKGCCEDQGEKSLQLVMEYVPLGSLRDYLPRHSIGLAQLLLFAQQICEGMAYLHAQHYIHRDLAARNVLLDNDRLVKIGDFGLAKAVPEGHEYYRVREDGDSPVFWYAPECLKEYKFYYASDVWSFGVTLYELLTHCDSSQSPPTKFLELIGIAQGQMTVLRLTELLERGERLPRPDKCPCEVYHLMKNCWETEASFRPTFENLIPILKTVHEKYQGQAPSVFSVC
Chain of Fibroblast growth factor receptor 4 (Homo sapiens) (P22455 22-802 limits assumed): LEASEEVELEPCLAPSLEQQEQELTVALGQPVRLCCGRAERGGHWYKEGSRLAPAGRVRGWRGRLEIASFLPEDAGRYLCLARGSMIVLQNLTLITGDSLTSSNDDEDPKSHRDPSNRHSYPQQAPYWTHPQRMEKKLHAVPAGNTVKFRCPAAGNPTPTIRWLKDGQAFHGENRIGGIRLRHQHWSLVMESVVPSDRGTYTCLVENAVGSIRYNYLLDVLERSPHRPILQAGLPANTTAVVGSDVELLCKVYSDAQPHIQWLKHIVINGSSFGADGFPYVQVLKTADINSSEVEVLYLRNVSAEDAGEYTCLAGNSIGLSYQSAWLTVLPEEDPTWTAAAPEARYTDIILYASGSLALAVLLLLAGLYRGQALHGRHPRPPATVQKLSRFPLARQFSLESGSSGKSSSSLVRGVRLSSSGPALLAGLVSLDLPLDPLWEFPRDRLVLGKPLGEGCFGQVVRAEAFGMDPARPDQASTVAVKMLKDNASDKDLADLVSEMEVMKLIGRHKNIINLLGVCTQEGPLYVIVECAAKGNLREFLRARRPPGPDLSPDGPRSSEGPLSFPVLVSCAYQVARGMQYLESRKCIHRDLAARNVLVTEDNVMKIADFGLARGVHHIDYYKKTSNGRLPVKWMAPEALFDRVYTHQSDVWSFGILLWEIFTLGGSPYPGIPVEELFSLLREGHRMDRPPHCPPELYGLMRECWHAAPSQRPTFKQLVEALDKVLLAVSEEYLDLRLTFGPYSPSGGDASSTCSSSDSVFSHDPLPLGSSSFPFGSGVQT
Chain of Tyrosine-protein kinase Fgr (Homo sapiens) (P09769 2-529 limits assumed): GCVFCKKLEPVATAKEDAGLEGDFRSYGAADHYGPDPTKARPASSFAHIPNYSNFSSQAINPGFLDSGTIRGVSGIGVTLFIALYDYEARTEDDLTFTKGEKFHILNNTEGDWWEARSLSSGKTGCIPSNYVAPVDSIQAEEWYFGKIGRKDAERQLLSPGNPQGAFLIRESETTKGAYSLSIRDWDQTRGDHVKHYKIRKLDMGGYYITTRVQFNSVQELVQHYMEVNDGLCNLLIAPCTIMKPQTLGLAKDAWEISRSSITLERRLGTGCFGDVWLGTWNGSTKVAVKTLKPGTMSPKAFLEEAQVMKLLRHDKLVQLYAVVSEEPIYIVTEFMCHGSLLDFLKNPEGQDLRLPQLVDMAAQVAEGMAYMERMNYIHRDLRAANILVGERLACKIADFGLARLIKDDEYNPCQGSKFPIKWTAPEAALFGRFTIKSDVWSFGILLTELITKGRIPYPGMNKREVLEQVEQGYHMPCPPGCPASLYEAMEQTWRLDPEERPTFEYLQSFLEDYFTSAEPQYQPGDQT

The term inhibition denotes the drop in the measured response relative to a control, in per cent. In the case of `COc1cc2ncn(-c3cc(OCc4ccccc4Cl)c(C(N)=O)s3)c2cc1OC`, the inhibition is 2.76% in assay [1]; 3.61% in assay [2]; 19.1% in assay [3]; 0.69% in assay [4]; 9.81% in [5]; 0.85% in [6]. Moreover, the inhibition in assay [7] was 3.62%; in [8], -2.29%; in assay [9], 2.41%; in [10], 1.87%.
With `CNC(=O)c1cncc(/C=C/c2c(Cl)cccc2Cl)c1`, the inhibition in [1] was 1.17%; in [2], 3.11%; in [3] it was 21.3%; in assay [4] it was 0.03%; in [5], 4.61%; in assay [6], -0.33%. The inhibition in [7] is 2.17%; in [8] it was -3.3%; in [9] it was -3.44%; in assay [10], 1.91%.
Turning to `CN(C)c1cc2c(Nc3ccc4nc(Cc5ccccc5)[nH]c4c3)ncnc2cn1`, the inhibition in assay [1] worked out at 13.5%; in assay [2], 17.2%; in assay [3], 42.2%; in [4], 3.21%; in [5], 11.2%; in assay [6], 0.49%. In addition, the inhibition in [7] is 0.52%; in [8] it was -0.65%; in [9] it was -7.84%; in assay [10] it was 3.2%.
Turning to `NS(=O)(=O)c1ccc(N/N=C2\C(=O)Nc3ccc(C(=O)NCCc4c[nH]cn4)cc32)cc1`, the inhibition in assay [1] amounted to 2.39%; in assay [2] it was 4.54%; in assay [3], 19.1%; in [4], 2.21%; in assay [5] it was 10.7%; in assay [6], 7.03%. For the same molecule, the inhibition in assay [7] was found to be 23.4%; in [8] it was 8.84%; in assay [9], 0.3%; in assay [10], 5.07%.
For the molecule `CN1CCC(C(=O)Nc2n[nH]c3nnc(-c4ccccc4)cc23)CC1`, the inhibition is -0.57% in assay [1]; 5.18% in assay [2]; 4.46% in [3]; 0.44% in assay [4]; 2.94% in [5]; 2.28% in [6]. Further, the inhibition was 1.88% in assay [7], -4.39% in assay [8], -0.97% in assay [9] and 2.36% in assay [10].
As for `CCn1c(-c2nonc2N)nc2c(N3CCCC3)nccc21`, the inhibition in assay [1] is -0.48%; in assay [2], -0.82%; in assay [3], -0.02%; in [4] it was -0.79%; in assay [5] it was -0.61%; in assay [6], -0.78%. Also, the inhibition in [7] is -2%; in assay [8], -4.93%; in [9], 4.26%; in [10], -1.31%.
Take `c1cnn2ncc(-c3ccnc(Nc4ccc5c(c4)OCCO5)n3)c2c1`: the inhibition in [1] is 4.77%; in assay [2], 4.29%; in [3] it was 14.5%; in assay [4] it was 8.17%; in [5], 20.5%; in [6], 29.5%. Also, the inhibition was 75.7% in assay [7], 9.31% in assay [8], 12.8% in assay [9] and 5.88% in assay [10].
For `CS(=O)(=O)CCNCc1ccc(-c2ccc3ncnc(Nc4ccc(OCc5cccc(F)c5)c(C(F)(F)F)c4)c3c2)o1`, the inhibition in assay [1] is -0.05%; in assay [2], 3.99%; in assay [3], 2.16%; in assay [4], -0.83%; in [5], -0.68%; in assay [6] it was 1%. The inhibition in [7] was 1.21%; in [8] it was -2.74%; in assay [9], -3.56%; in assay [10], 3.52%.
On to `Cc1nn(C)c2cc(N(C)c3ccnc(Nc4cccc(S(N)(=O)=O)c4)n3)ccc12`, for which the inhibition in assay [1] was found to be 0.29%; in assay [2] it was 14.8%; in [3], 48%; in assay [4], 2.5%; in assay [5] it was 30%; in assay [6], 2.69%. Also, the inhibition in [7] was determined as 15.4%; in [8], 2.72%; in [9] it was 2.39%; in [10] it was 6.07%.
For the molecule `NCc1ccc(-c2nc(-c3ccc(Cl)c(O)c3)c(-c3ccncc3)[nH]2)cc1`, the inhibition in [1] is 2.75%; in assay [2] it was 4.3%; in [3], 32.8%; in [4], 19.8%; in [5] it was 70.6%; in assay [6], -0.2%. Besides, the inhibition was 3.28% in assay [7], 2.87% in assay [8], -1.84% in assay [9] and 0.69% in assay [10].
Take `CS(=O)(=O)CCNCc1nc(-c2ccc3ncnc(Nc4ccc(F)c(Cl)c4)c3c2)cs1`: the inhibition in assay [1] was -0.36%; in assay [2] it was 5.78%; in assay [3], 10.6%; in assay [4], 1.98%; in [5] it was -0.42%; in [6], -0.6%. Besides, the inhibition was 0.63% in assay [7], 2.29% in [8], -3.18% in assay [9] and 0.5% in [10].
`COc1ccc(-c2nn3ncccc3c2-c2ccnc(Nc3ccc(Cl)c(C(F)(F)F)c3)n2)cc1`: the inhibition was 0.98% in [1]; 5.75% in assay [2]; 16.9% in [3]; -1.35% in [4]; 1.63% in assay [5]; -0.69% in assay [6]. The inhibition in assay [7] was 1.14%; in assay [8] it was -1.91%; in [9], 1.02%; in assay [10], 0.79%.
`Fc1cccc(COc2ccc(Nc3ncnc4sc(-c5cccs5)cc34)cc2Cl)c1`: the inhibition in assay [1] is 3.41%; in [2], 1.43%; in [3], 3.69%; in [4], -0.58%; in assay [5] it was 3.56%; in assay [6] it was 0.38%. Also, the inhibition in [7] was 3.27%; in assay [8], -2.12%; in assay [9], 1.15%; in assay [10], 0.54%.
As for `Fc1cccc(COc2ccc(Nc3ncnc4cc(-c5ccc[nH]5)sc34)cc2Cl)c1`, the inhibition in [1] is -3.31%; in [2] it was 3.74%; in [3] it was 11%; in assay [4], -0.98%; in assay [5], 1.18%; in assay [6], -0.44%. For the same molecule, the inhibition was found to be 2.33% in [7], 2.49% in assay [8], 0.5% in assay [9] and 2.87% in assay [10].
With `COc1cc2ncn(-c3cc(O[C@H](C)c4ccccc4Cl)c(C(N)=O)s3)c2cc1OC`, the inhibition in assay [1] was found to be 8.7%; in assay [2], 8.54%; in assay [3] it was 17.3%; in assay [4], 4.8%; in [5], 26.2%; in [6], 6.07%. Further, the inhibition is 24.8% in assay [7], 5.85% in [8], -0.12% in assay [9] and 7.57% in assay [10].
For `COc1ccccc1Nc1ncc(-c2ccccc2)o1`, the inhibition in assay [1] was 0.7%; in assay [2], 5.21%; in assay [3], 12.1%; in assay [4] it was 4.3%; in [5] it was 16.4%; in assay [6], 61%. Further, the inhibition in [7] is 87.2%; in [8], 5.09%; in [9] it was -0.92%; in assay [10], 1.91%.
In the case of `COc1cc(C)c(NC(=O)CN(C)C)cc1Nc1nc(Nc2cccc(F)c2C(N)=O)c2cc[nH]c2n1`, the inhibition came out at 1.48% in assay [1]; 0.83% in assay [2]; 2.7% in assay [3]; 2.27% in assay [4]; 0.42% in [5]; 1.69% in assay [6]. The inhibition in [7] is 4.08%; in [8] it was -5.02%; in assay [9], -1.61%; in [10], 2.82%.
